Data as given in PubChem BioAssay.
Activity calls are given as the source filed them.

Columns and labels:
Albumin (Bos taurus) = Albumin (Bos taurus) (UniProt P02769); assay: compounds binding labelled BSA control protein – biochemical, small-molecule microarray, Alexa647 label, 635/667 nm fluorescence, artefact control for SMM control protein annotation, profiling panel (AID 1118); conditions: BSA-A647 binding, fluorescence 635 nm, higher = more signal;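 note: score merges 667 nm emission intensity and signal-to-noise per printed compound spot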
[1] = probe aXIP binding to arrayed compounds – biochemical, NeuroSMM set, 635/667 nm fluorescence, primary screen (AID 1119); conditions: small-molecule microarray, higher = more signal, called active from +8 up or from −8 down;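 note: probe is the protein aXip251-270 applied at 1 µg/mL to compound-printed slides; binding of probe to printed compounds measured as 667 nm fluorescence plus signal to noise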
[2] = probe aNOTCH3 binding on compound microarray – biochemical, small-molecule microarray, 635/667 nm fluorescence, primary screen (AID 1120); conditions: higher = more signal;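 note: probe is a biotin-tagged antibody raised against NOTCH3 rather than NOTCH3 protein; score merges spot fluorescence near 667 nm with spot signal to noise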
[3] = probe aNOTCH2 binding on compound microarray – biochemical, small-molecule microarray, 635/667 nm fluorescence, primary screen (AID 1121); conditions: higher = more signal;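 note: score merges feature fluorescence read at 667 nm with its signal to noise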
[4] = target: Carbonic anhydrase 2 (Homo sapiens) (UniProt P00918); assay: compounds binding carbonic anhydrase 2 – biochemical, small-molecule microarray, Alexa647-labelled CAII, profiling panel (AID 1122); conditions: CAII-A647 binding fluorescence, higher = more signal
[5] = COS7 lysate on small-molecule microarray, probe aHis, 635 nm (AID 1123); conditions: COS7 cell lysate, fluorescence, higher = more signal;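 note: z-score combines 667nm fluorescence intensity with signal-to-noise per printed compound spot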
[6] = probe aLAP1 signal on lysate-treated microarray – cell lysate, small-molecule microarray, COS7 lysate, primary screen (AID 1124); conditions: probe aLAP1, fluorescence, higher = more signal;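 note: lysate comes from COS7 cells expressing LAP1 and is applied at 0.3 µg/mL; score merges spot fluorescence near 667 nm with signal-to-noise over triplicate slides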
Sam68 (KHDRBS1) = assay: compounds binding KHDRBS1 protein – biochemical, small-molecule microarray, 635 nm fluorescence, primary screen (AID 1125); conditions: higher = more signal;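 note: score merges 667 nm channel intensity with signal to noise over triplicate slides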
[7] = tested on: Chordin-like protein 2 (CHRDL2); assay: compounds binding chordin-like 2 – biochemical, small-molecule microarray, 635 nm fluorescence, primary screen (AID 1126); conditions: fluorescence 635 nm, higher = more signal;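 note: printed compound slides probed with Chrdl2 protein at 4 µg/mL for 1 h at 4 C; score merges 667 nm emission intensity with signal to noise over three replicate slides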
[8] = target: Concanavalin-A (Canavalia ensiformis) (UniProt P02866); assay: compounds binding concanavalin A lectin – biochemical, small-molecule microarray, Alexa647 label, 635 nm, artefact control for SMM control protein annotation, primary screen (AID 1127); conditions: ConA-A647 binding fluorescence, higher = more signal;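 note: z combines 667 nm emission intensity with signal-to-noise across three replicate slides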
[9] = compounds binding Alexa647 anti-His antibody – biochemical, small-molecule microarray, 635 nm fluorescence, artefact control for SMM control protein annotation, primary screen (AID 1128); conditions: higher = more signal;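 note: score merges feature fluorescence with signal-to-noise for each printed compound spot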
[10] = tested on: Human papillomavirus type 1a E7 protein (residues 1-88); assay: HPV1a E7 small-molecule binders, primary screen, biochemical, small-molecule microarray, residues 1-88, 635 nm (AID 1129); conditions: small-molecule microarray binding, fluorescence 635 nm; higher = more signal
[11] = target: Focal adhesion kinase 1 (Homo sapiens) (UniProt Q05397); assay: PTK2 protein binding on printed compound slides – biochemical, small-molecule microarray, 635/667 nm fluorescence, BSA, DTT, primary screen (AID 1130); conditions: 635 nm fluorescence, higher = more signal;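 note: composite of spot emission at 667 nm and signal to noise over triplicate slides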
[12] = tested on: Fibrinogen (Alexa647-labelled); assay: Alexa647-fibrinogen binding to printed small molecules – biochemical, small-molecule microarray, 635/667 nm fluorescence, artefact control for SMM control-protein annotation, profiling panel (AID 1131); conditions: fibrinogen-A647 binding fluorescence, higher = more signal;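 note: z-score merges 667 nm fluorescence with per-spot signal-to-noise over triplicate slides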
[13] = target: Follistatin (Homo sapiens) (UniProt P19883); assay: FST protein binding to printed compounds – biochemical, small-molecule microarray, 635/667 nm fluorescence, primary screen (AID 1132); conditions: 635 nm fluorescence, higher = more signal
[14] = target: Fibroblast growth factor 2 (Homo sapiens) (UniProt P09038); assay: basic fibroblast growth factor binding to printed compounds – biochemical, small-molecule microarray, 635/667 nm fluorescence, primary screen (AID 1133); conditions: FGF2, fluorescence 635/667, higher = more signal
[15] = JC-1 mitochondrial potential readout, lung cancer cells – cell-based, A549, JC-1 fluorescence, basal, 24 h, 100 nL, profiling panel (AID 1138); conditions: higher = more signal;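 note: A549 lung adenocarcinoma cells under basal conditions with no added stimulus; test concentration not given here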
Lefty1 = Lefty1 protein binding to printed compounds – biochemical, small-molecule microarray, 635/667 nm fluorescence, primary screen (AID 1139); conditions: fluorescence 635/667, higher = more signal
[16] = tested on: wheat germ agglutinin (Triticum aestivum), Alexa647-labelled; assay: Alexa647-WGA lectin binding to printed small molecules – biochemical, small-molecule microarray, 635/667 nm fluorescence, artefact control for SMM control-protein annotation, profiling panel (AID 1140); conditions: WGA-A647 binding, 635 nm fluorescence, higher = more signal;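 note: score merges 667 nm feature emission with signal to noise over triplicate slides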
[17] = target: Luciferin 4-monooxygenase (Photinus pyralis) (UniProt P08659); assay: inhibition of purified Photinus pyralis luciferase – biochemical, luminescence, purified enzyme, 2006 set, primary screen (AID 1141); conditions: purified firefly luciferase, SteadyGlo luminescence, 30 min; higher = more signal, called active from +8 up or from −8 down;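 note: cell-free assay with purified firefly luciferase at 100 ng per well in PBS; test concentration not given here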
Luciferin 4-monooxygenase (Photinus pyralis), sequence (P08659 whole entry, looked up): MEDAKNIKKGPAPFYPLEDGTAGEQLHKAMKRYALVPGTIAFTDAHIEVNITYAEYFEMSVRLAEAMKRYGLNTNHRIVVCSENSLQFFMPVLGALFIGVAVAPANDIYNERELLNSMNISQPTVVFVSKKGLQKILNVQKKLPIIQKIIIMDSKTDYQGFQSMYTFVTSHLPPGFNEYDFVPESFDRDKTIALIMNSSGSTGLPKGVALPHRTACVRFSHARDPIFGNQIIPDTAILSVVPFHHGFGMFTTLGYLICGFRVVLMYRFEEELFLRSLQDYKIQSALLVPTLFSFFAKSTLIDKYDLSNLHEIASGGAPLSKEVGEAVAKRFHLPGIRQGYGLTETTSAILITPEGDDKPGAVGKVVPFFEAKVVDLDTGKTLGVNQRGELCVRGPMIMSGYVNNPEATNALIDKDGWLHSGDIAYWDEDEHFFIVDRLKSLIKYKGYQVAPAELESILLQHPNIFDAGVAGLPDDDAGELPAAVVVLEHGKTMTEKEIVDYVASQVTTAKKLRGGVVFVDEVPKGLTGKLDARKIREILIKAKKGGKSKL

Concanavalin-A (Canavalia ensiformis), sequence (P02866 whole entry, looked up): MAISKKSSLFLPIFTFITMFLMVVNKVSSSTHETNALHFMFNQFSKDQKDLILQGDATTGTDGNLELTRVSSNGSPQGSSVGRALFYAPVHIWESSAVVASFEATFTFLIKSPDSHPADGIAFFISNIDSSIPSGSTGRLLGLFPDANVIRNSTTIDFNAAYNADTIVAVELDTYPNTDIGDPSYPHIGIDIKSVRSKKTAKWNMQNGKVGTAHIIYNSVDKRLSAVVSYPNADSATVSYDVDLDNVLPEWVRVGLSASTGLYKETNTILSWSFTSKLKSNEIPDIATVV
Fibroblast growth factor 2 (Homo sapiens), sequence (P09038 whole entry, looked up): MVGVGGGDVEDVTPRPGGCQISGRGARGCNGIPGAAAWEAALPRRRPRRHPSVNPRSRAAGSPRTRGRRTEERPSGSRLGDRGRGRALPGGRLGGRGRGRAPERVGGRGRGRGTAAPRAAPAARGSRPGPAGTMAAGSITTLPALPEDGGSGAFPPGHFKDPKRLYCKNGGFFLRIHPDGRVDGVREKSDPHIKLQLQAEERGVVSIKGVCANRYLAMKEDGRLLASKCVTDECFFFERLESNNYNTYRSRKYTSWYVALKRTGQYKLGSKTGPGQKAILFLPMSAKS
Albumin (Bos taurus), sequence (P02769 whole entry, looked up): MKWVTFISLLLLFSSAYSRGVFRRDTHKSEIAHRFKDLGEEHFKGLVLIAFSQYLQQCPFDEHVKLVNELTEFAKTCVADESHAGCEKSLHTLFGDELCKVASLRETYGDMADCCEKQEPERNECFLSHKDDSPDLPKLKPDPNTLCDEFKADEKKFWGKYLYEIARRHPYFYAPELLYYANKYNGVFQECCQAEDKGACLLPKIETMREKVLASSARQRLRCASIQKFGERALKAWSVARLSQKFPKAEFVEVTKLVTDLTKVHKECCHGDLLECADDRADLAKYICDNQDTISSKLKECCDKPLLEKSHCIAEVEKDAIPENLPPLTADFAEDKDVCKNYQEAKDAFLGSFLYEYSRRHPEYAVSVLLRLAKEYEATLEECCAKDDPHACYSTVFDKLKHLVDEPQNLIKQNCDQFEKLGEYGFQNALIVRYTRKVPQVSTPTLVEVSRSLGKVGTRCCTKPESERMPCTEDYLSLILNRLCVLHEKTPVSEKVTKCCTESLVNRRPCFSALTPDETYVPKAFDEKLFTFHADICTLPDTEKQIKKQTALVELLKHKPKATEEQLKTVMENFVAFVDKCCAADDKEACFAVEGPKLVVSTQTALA
Follistatin (Homo sapiens), sequence (P19883 whole entry, looked up): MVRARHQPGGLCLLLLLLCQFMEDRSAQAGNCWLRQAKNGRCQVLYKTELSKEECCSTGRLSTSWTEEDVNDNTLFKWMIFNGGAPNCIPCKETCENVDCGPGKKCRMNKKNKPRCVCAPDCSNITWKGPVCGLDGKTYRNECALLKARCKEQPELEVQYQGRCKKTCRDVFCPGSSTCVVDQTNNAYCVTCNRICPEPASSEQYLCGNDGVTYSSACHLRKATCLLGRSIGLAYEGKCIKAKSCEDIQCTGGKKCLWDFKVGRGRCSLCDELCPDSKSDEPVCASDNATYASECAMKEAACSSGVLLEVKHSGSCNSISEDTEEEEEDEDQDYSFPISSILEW
Focal adhesion kinase 1 (Homo sapiens), sequence (Q05397 whole entry, looked up): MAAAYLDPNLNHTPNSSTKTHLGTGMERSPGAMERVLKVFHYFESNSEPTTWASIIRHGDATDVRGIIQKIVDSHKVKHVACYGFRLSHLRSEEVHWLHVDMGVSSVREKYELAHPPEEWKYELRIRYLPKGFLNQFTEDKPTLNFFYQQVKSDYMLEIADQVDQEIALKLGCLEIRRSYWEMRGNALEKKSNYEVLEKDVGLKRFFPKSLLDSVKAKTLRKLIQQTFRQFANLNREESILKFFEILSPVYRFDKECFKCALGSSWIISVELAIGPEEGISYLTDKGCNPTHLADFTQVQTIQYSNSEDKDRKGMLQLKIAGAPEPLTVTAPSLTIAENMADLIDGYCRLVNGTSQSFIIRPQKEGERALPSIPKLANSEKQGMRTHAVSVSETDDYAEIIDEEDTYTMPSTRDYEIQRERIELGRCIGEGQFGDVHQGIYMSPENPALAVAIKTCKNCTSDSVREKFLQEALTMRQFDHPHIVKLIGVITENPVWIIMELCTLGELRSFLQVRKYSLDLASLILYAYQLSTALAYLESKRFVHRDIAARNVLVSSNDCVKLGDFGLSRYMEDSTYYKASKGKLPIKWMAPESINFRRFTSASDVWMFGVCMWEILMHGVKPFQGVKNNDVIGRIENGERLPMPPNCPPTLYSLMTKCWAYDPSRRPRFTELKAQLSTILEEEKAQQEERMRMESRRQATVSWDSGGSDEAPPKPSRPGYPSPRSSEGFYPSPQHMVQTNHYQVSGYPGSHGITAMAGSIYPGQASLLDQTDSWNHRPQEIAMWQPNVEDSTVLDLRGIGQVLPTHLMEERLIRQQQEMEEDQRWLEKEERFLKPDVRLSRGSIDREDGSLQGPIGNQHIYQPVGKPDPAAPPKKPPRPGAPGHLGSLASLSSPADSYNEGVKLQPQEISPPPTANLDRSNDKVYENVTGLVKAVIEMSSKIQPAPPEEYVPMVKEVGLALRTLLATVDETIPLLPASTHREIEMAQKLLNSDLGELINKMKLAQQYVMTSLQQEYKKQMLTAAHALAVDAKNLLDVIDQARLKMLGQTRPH

Row | Structure (SMILES) | composite z-score (Albumin (Bos taurus)) | composite Z-score [1] | composite z-score [2] | composite z-score [3] | composite z-score [4] | composite z-score [5] | composite z-score [6] | composite z-score (Sam68 (KHDRBS1)) | composite z-score [7] | composite z-score [8] | composite z-score [9] | composite z-score [10] | composite z-score [11] | composite z-score [12] | composite z-score [13] | composite z-score [14] | z-score [15] | composite z-score (Lefty1) | composite z-score [16] | z-score [17]
1 | O=C1c2ccccc2[C@](Cc2ccccc2I)(C(=O)NCCN2CCOCC2)[C@H](c2ccc(CO)cc2)N1Cc1ccccc1C(F)(F)F | 0.543 | -0.0238 (inactive) | -0.0014 | -0.0771 | 0.594 | 2.09 | 0.329 | 1.29 | -0.408 | 1.13 | 0.218 | 1.18 | 0.334 | 0.88 | 0.447 | 0.0123 | 2.25 | 0.246 | 0.418 | -0.0684 (inactive)
2 | COCCCNC(=O)[C@]1(Cc2ccccc2N=[N+]=[N-])N=C(c2ccc(OCCCO)cc2)O[C@@H]1c1ccccc1 | 0.894 | 0.522 (inactive) | 0.619 | 0.308 | 0.304 | 2.85 | 0.536 | 1.3 | -0.586 | 1.11 | 2.96 | 1.24 | 1.05 | 0.977 | 1.25 | 0.94 | 2.2 | -0.252 | 1.3 | -1.9 (inactive)
3 | O=C(NCC(F)(F)F)[C@@H]1c2ccccc2C(=O)N(Cc2cc(C(F)(F)F)cc(C(F)(F)F)c2)[C@H]1c1ccc(CO)cc1 | 0.195 | -0.368 (inactive) | -0.154 | -0.0984 | 0.207 | 0.729 | 0.158 | 0.178 | 0.0632 | 0.209 | 3.22 | 0.0165 | 0.246 | -0.0773 | 0.647 | 0.295 | 1.89 | -0.26 | -0.352 | 0.839 (inactive)
4 | C=C(CCCC)C(=O)CC[C@H](OC(=O)c1ccccc1-c1ccccc1C(=O)O)c1cccc(OCCO)c1 | 0.314 | -0.634 (inactive) | -0.161 | -0.126 | 0.749 | 0.729 | 1.07 | 0.225 | -0.189 | -1.14 | -0.413 | -0.298 | -0.194 | -0.435 | -0.0662 | 0.591 | 0.15 | 0.191 | -0.373 | -0.755 (inactive)
5 | C=C(C(=O)CC[C@H](OC(=O)c1ccccc1-c1ccccc1C(=O)O)c1ccc(OCCO)cc1)C(C)C | 0.816 | -0.691 (inactive) | 0.0282 | -0.106 | 0.59 | 1.61 | -0.284 | 0.884 | -0.0766 | 0.708 | 0.547 | 1.16 | 0.124 | 0.981 | 0.901 | 0.726 | -0.45 | 0.64 | 0.189 | -1.35 (inactive)
6 | C=C(C(=O)CC[C@@H](OC(=O)c1ccccc1-c1ccccc1C(=O)O)c1ccc(OCCO)cc1)C(C)C | 0.0832 | -0.32 (inactive) | 0.169 | -0.0876 | 0.801 | 0.393 | -0.0004 | 0.929 | 0.639 | 0.94 | 1.19 | 0.977 | -0.118 | 0.691 | 1.2 | 1.77 | 0.58 | 1.26 | 0.889 | -2.66 (inactive)
7 | C=C(CCCC)/C(=C/C[C@@H](OC(C)=O)c1cccc(OCCO)c1)c1cc(C(=O)OC)ccc1OC | 0.119 | 0.303 (inactive) | -0.0131 | -0.168 | 0.561 | -0.22 | -0.247 | 0.71 | -0.0137 | -0.656 | 0.57 | 0.0538 | 0.0738 | 0.249 | 0.705 | 0.0923 | 1.63 | 1.08 | 0.617 | -0.132 (inactive)
8 | CCc1cccc(NC(=O)O[C@H]2[C@H](OC(=O)Nc3ccccc3-c3ccccc3)[C@H](OC(=O)Nc3ccccc3-c3ccccc3)[C@@H](OC)O[C@@H]2CO)c1 | 0.715 | 0.814 (inactive) | 0.122 | -0.0273 | 0.728 | 2.04 | 0.0611 | 1.28 | 0.478 | 1.12 | 0.979 | 1.21 | 0.775 | 1.01 | 1.36 | 0.598 | -1.35 | 1.21 | 0.834 | 1.09 (inactive)
9 | C=C(CCCC)/C(=C/C[C@@H](OC(C)=O)c1ccc(OCCO)cc1)c1cc(C(=O)OC)ccc1OC | -0.526 | 0.0578 (inactive) | -0.0377 | -0.092 | 0.721 | 1.55 | 0.155 | 1.2 | -0.362 | 0.787 | -0.435 | 0.858 | 0.304 | -0.156 | 0.335 | -0.0009 | 1.85 | 0.548 | 0.94 | -1.07 (inactive)
10 | C=C[C@H](OC)[C@@H](O)c1ccc(OC)c(O)c1 | 0.985 | -0.272 (inactive) | -0.557 | -0.19 | 0.145 | -0.651 | -0.0037 | -2.47 | -1.01 | -1.9 | -0.495 | -1.4 | -0.833 | -1.99 | -0.857 | 0.598 | 0.793 | -1.82 | -0.609 | -1.1 (inactive)
